Measurements as given in PubChem BioAssay AID1347150 (National Center for Advancing Translational Sciences (NCATS), 2019).
Results filed as inconclusive are left out. The source made the active and inactive calls. Calls follow the shape of the dose curve; as a rule, active = well fitted curve in the direction sought with a large enough effect; inconclusive = small, poorly fitted or top-dose-only effect, or another doubt; inactive = no such curve, though single readings can be large or run the other way.

The compounds below were run on Zika virus NS2B-NS3 protease (linked) (assay: Optimization screen NINDS AMC qHTS for Zika virus inhibitors: Linked NS2B-NS3 protease assay). Details: recombinant linked NS2B-NS3 protease, AMC fluorogenic substrate; series mostly up to 52.5 µM; activity change, negative = inhibition: at the top concentration.
Source text: Avindra Nath, Ph.D., National Institute of Neurological Disorders and Stroke (NINDS), Bethesda, MD
Radhakrishnan Padmanabhan, Ph.D., Georgetown University (GU), Washington D.C.
Zika Virus causes congenital defects, including microcephaly and is associated with Guillain-Barre syndrome, eningoencephalitis and myelitis in infected adult. […] Using a target-based approach, we hope to establish a screening paradigm to uncover novel, cell-active NS2B-NS3 protease (Zika Virus) specific inhibitors from NCATS' collection of small molecules using qHTS.
Four assay panel was created to identify potential Zika Virus inhibitors. Namely, (1) GU unlinked NS2B-NS3 AMC tagged protease qHTS, (2) GU unlinked NS2B-NS3 Rhodamine tagged protease qHTS, (3) NINDS linked NS2B-NS3 AMC tagged protease qHTS, (4) NINDS linked NS2B-NS3 Rhodamine tagged protease qHTS. Active compounds were re-acquired and re-screened to confirm inhibition. Inhibitors were further screened against various confirmatory and counterscreens in dose response format.
Early Translation Branch (ETB)
National Center for Advancing Translational Sciences (NCATS), Rockville, MD
National Institute of Health (NIH), Bethesda, Maryland
For the linked assay, Nath lab (NINDS) provided the purified linked NS2B-NS3 protease which is consists of hydrophilic domain of NS2B linked to the NS3 protease domain by a flexible (-GGGGSGGGG-) linker. Control compound aprotinin is obtained from Thermo Scientific (#78432; Waltham, Massachusetts). NS2B-NS3 AMC substrate (Bz-Nle-Lys-Arg-Arg-AMC; Nle-KRR-AMC) purchased from Bachem (#I-1995; Torrance, CA). Ac-VKTGKR-AMC purchased from Genscript or Bachem, Ac-FAAGKR-AMC purchased from Genscript, Ac-GLVKRR-AMC purchased from Genscript, Ac-LKKR-AMC purchased from Genscript.
NINDS AMC linked NS2B-NS3 protease qHTS protocol:
Briefly, 3 microL of Zika virus linked NS2B-NS3 protease (1 nM for linked final concentration), in assay buffer (10 mM Tris-HCl pH 8.0 with 0.01% Tween 20) was dispensed into a 1,536-well solid-bottom black plate (Greiner Bio One, Monroe, NC). Twenty-three nL of compounds (final concentration range 7.28 nM to 114 microM) or control Aprotinin (final concentration range 3.47 nM to 114 microM) were transferred via Wako Pin-tool (Wako Automation, Richmond, VA). Samples were incubated (room temperature, protected from light) for 15 minutes followed by a 1 microL AMC substrate addition of (final concentration of 10 microM; Km = 18.3 µM). Plates were then read immediately on a ViewLux High-throughput CCD imager (PerkinElmer, Waltham, MA) equipped with standard UV fluorescence optics (340(30) nm excitation, 450(20) nm emission) then incubated (room temperature, protected from light) for 15 minutes (~20% conversion). The change in fluorescence intensity over the 15-minute reaction period was normalized against no-inhibitor and no-enzyme controls and the resulting percent inhibition data were fitted to a 4-parameter Hill equation. Aprotinin was used as the intraplate control.

Activity change, negative = inhibition, inactive:
O=C(Nc1ccc([N+](=O)[O-])cc1Cl)c1cc(Cl)ccc1O -11.4%
COC(=O)Nc1nc2ccc(C(=O)c3ccccc3)cc2[nH]1 7.48%
Nc1ccn([C@@H]2O[C@H](CO)[C@@H](O)C2(F)F)c(=O)n1 7.77% [at 114 µM]
CCCCOc1ccc(C2C(=O)N(C3CCCCC3)CC(=O)N2C2CCCCC2)cc1 (configuration not stated) -23.4%
CC(C)C[C@H](NC(=O)[C@H](Cc1ccccc1)NC(=O)c1cnccn1)B(O)O 7.56%
C[S+](CC[C@H](N)C(=O)O)C[C@H]1O[C@@H](n2cnc3c(N)ncnc32)[C@H](O)[C@H]1O (some centres not stated) -24.3%

Potency, inactive:
COc1c2occc2cc2ccc(=O)oc12
